Inconclusive results are not listed. Activity calls are given as the source filed them. Calls come from the whole dose curve; as a rule, active = well fitted cell-killing curve with a large enough effect; inconclusive = small, poorly fitted or top-dose-only effect, or effect the other way; inactive = flat fitted curve, though single readings scatter.
Tests used:
Assay in all cases: Primary qHTS to identify gynecologic anti-cancer compounds using libraries of approved drugs and bioactive compounds (AID 1345084); note: nearly all actives have a fitted effect of over 55% in size
Details in all cases: Gynecologic cancer cell panel viability, ATPlite luminescence, 48 h; series mostly up to 57.5 µM
[1] = test system: PA-1
Procedure, shortened: (§1)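 48 h compound exposure at 37 C, 5% CO2; five-point qHTS. ATPlite luminescence readout of cell ATP.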

[2] = test system: SKOV3
Procedure, shortened: as §1

[3] = test system: Tov-21-G
Procedure, shortened: as §1

[4] = test system: Tov112D
Procedure, shortened: as §1

Measured: Potency

C=CC(C)(C)C12Nc3c(ccc4c3OC(C)(C)C=C4)C1(O)CC1C(=O)N3CCCC3C(=O)N12 (configuration not stated)
inactive: all assays above

CC1(C)C=Cc2c(ccc3c2[N+]([O-])=C2C3(O)CC34NC(=O)C5(CCCN5C3=O)CC4C2(C)C)O1 (configuration not stated)
inactive: all assays above

C=C(CC/C=C(\C)C(=O)O)C1(O)CC=C(C)CC1 (configuration not stated)
inactive: all assays above

CN(C)C(=O)C(O)C(Cc1ccccc1)NC(=O)c1cc2cc(Cl)ccc2[nH]1 (configuration not stated)
inactive: [1] | [2] | [4]

C=C(C)[C@@H]1CC[C@]2(C)CC[C@]3(C)C(CCC4[C@@]5(C)CC[C@H](O)C(C)(C)C5CC[C@]43C)C12 (some centres not stated)
inactive: all assays above

CN(C)CC(c1ccc(O)cc1)C1(O)CCCCC1 (configuration not stated)
inactive: [1] | [2] | [4]

C=C(C)C1Cc2c(ccc3c2OCC(c2ccc(O)cc2O)C3)O1 (configuration not stated)
inactive: all assays above

CC(NC(=O)c1ccccc1N)C(=O)O (configuration not stated)
inactive: all assays above

C/C=C/C=C/C1=C2C(=O)C3(C)C4C(C(=O)CC(O)/C=C/C)=C(O1)C1(C)C2C2(C)OC1(O)C4(C)OC23O (configuration not stated)
inactive: all assays above

C=C(C(=O)O)C1CC(O)C2(C)CCCC(C)(O)C2C1 (configuration not stated)
inactive: all assays above

CCCCS(=O)(=O)NC(Cc1ccc(OCCCCC2CCNCC2)cc1)C(=O)O (configuration not stated)
inactive: all assays above

From PubChem BioAssay (NCATS)
